Test results as given in PubChem BioAssay (NCI).
Compounds without any hit were thinned out: in the full panel of roughly 83,000, 20% have a hit.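 Single-concentration screen, 48 h exposure, 96-well plates. Endpoint: percent growth. Below 10 = active.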 Active and inactive are the calls of the source.

Tests used:
Assay in all cases: NCI-60 one-dose screen, 48 h (100 = growth as untreated, 0 = no growth, -100 = all killed)
Conditions in all cases: 10 µM unless noted
SR leukemia = test system: SR leukemia
RPMI-8226 leukemia = test system: RPMI-8226 leukemia
OVCAR-8 ovarian = test system: OVCAR-8 ovarian
OVCAR-5 ovarian = test system: OVCAR-5 ovarian
OVCAR-4 ovarian = test system: OVCAR-4 ovarian
SK-OV-3 ovarian = test system: SK-OV-3 ovarian
IGROV1 ovarian = test system: IGROV1 ovarian
OVCAR-3 ovarian = test system: OVCAR-3 ovarian
HS 578T breast = test system: HS 578T breast
NCI/ADR-RES ovarian = test system: NCI/ADR-RES ovarian
T-47D breast = test system: T-47D breast
BT-549 breast = test system: BT-549 breast
MDA-MB-435 melanoma = test system: MDA-MB-435 melanoma
SW-620 colon = test system: SW-620 colon
MCF7 breast = test system: MCF7 breast
HCT-116 colon = test system: HCT-116 colon
HCC-2998 colon = test system: HCC-2998 colon
KM12 colon = test system: KM12 colon

Measured: growth

COc1cccc(NC(=O)c2cccc(-c3cc(=O)c4c(OC)c(OC)c(OC)cc4o3)c2)c1
inactive: SR leukemia 41.9% | RPMI-8226 leukemia 17% | OVCAR-8 ovarian 47% | OVCAR-5 ovarian 90.1% | OVCAR-4 ovarian 62.6% | SK-OV-3 ovarian 109% | IGROV1 ovarian 53.3% | OVCAR-3 ovarian 66.6% | HS 578T breast 46.2% | NCI/ADR-RES ovarian 64.8% | T-47D breast 44.4% | BT-549 breast 54.2% | MDA-MB-435 melanoma 81.2% | SW-620 colon 89.6% | MCF7 breast 87.7% | HCT-116 colon 60.7% | HCC-2998 colon 87.8% | KM12 colon 53.7%

O=S(=O)(c1ccccc1)N1CCCc2ccccc21
inactive: SR leukemia 103% | RPMI-8226 leukemia 93.1% | OVCAR-8 ovarian 99% | OVCAR-5 ovarian 103% | OVCAR-4 ovarian 113% | SK-OV-3 ovarian 105% | IGROV1 ovarian 99.5% | OVCAR-3 ovarian 102% | HS 578T breast 93.2% | NCI/ADR-RES ovarian 107% | T-47D breast 96.5% | BT-549 breast 110% | MDA-MB-435 melanoma 110% | SW-620 colon 104% | MCF7 breast 96.8% | HCT-116 colon 105% | HCC-2998 colon 103% | KM12 colon 100%

CN1CCN(CC#CCNC(=O)[C@]23CCC(C)(C)C[C@H]2C2=CC[C@@H]4[C@@]5(C)Cc6c([nH]c7ccccc67)C(C)(C)[C@@H]5CC[C@@]4(C)[C@]2(C)CC3)CC1
active: SR leukemia -2.18%
inactive: RPMI-8226 leukemia 53.2% | OVCAR-8 ovarian 77% | OVCAR-5 ovarian 98.9% | OVCAR-4 ovarian 77.8% | SK-OV-3 ovarian 87.1% | IGROV1 ovarian 81.3% | OVCAR-3 ovarian 72.2% | HS 578T breast 77.9% | NCI/ADR-RES ovarian 76.9% | T-47D breast 94.4% | BT-549 breast 101% | MDA-MB-435 melanoma 47.2% | SW-620 colon 46.8% | MCF7 breast 32.4% | HCT-116 colon 22.5% | HCC-2998 colon 80% | KM12 colon 52.3%

C=C(C)[C@@H]1CC[C@]2(C(=O)O)CC[C@]3(C)[C@H](CC[C@@H]4[C@@]5(C)C[C@@H](CC#Cc6ccc(Br)cc6)C(=O)C(C)(C)[C@@H]5CC[C@]43C)[C@@H]12
inactive: SR leukemia 55.2% | RPMI-8226 leukemia 33.4% | OVCAR-8 ovarian 35.6% | OVCAR-5 ovarian 73.8% | OVCAR-4 ovarian 30.3% | SK-OV-3 ovarian 50.5% | IGROV1 ovarian 58.6% | OVCAR-3 ovarian 51.4% | HS 578T breast 59% | NCI/ADR-RES ovarian 76.4% | T-47D breast 48.3% | BT-549 breast 69.8% | MDA-MB-435 melanoma 42.4% | SW-620 colon 42.1% | MCF7 breast 49% | HCT-116 colon 39.4% | HCC-2998 colon 61.4% | KM12 colon 40.3%

CC(=O)[C@@H]1CC[C@]2(C(N)=O)CC[C@]3(C)[C@H](CC[C@@H]4[C@@]5(C)CCC(=O)C(C)(C)[C@@H]5CC[C@]43C)[C@@H]12
inactive: SR leukemia 94.4% | RPMI-8226 leukemia 80.4% | OVCAR-8 ovarian 109% | OVCAR-5 ovarian 101% | OVCAR-4 ovarian 89.1% | SK-OV-3 ovarian 90.6% | IGROV1 ovarian 107% | OVCAR-3 ovarian 103% | HS 578T breast 120% | NCI/ADR-RES ovarian 98.7% | T-47D breast 80.2% | BT-549 breast 93.3% | MDA-MB-435 melanoma 99.9% | SW-620 colon 110% | MCF7 breast 89.9% | HCT-116 colon 90.4% | HCC-2998 colon 107% | KM12 colon 100%

C#CCNC(=O)[C@H](Cc1ccccc1)NC(=O)[C@]12CC[C@@H](C(=C)C)[C@@H]1[C@H]1CC[C@@H]3[C@@]4(C)Cc5c([nH]c6ccccc56)C(C)(C)[C@@H]4CC[C@@]3(C)[C@]1(C)CC2
inactive: SR leukemia 88.5% | RPMI-8226 leukemia 82.9% | OVCAR-8 ovarian 96.5% | OVCAR-5 ovarian 95.8% | OVCAR-4 ovarian 108% | SK-OV-3 ovarian 95.4% | IGROV1 ovarian 110% | OVCAR-3 ovarian 96.5% | HS 578T breast 113% | NCI/ADR-RES ovarian 97.2% | T-47D breast 75.3% | BT-549 breast 105% | MDA-MB-435 melanoma 105% | SW-620 colon 111% | MCF7 breast 85.3% | HCT-116 colon 85.9% | HCC-2998 colon 109% | KM12 colon 103%

Nc1ncc(C#Cc2cncc(NC(=O)c3cccc(C(F)(F)F)c3)c2)c2cccnc12
active: MCF7 breast 4.41%
inactive: SR leukemia 37.7% | RPMI-8226 leukemia 60.7% | OVCAR-8 ovarian 47.5% | OVCAR-5 ovarian 52.9% | OVCAR-4 ovarian 25.6% | SK-OV-3 ovarian 67.3% | IGROV1 ovarian 40.4% | OVCAR-3 ovarian 84.6% | HS 578T breast 27% | NCI/ADR-RES ovarian 66.1% | T-47D breast 76.3% | BT-549 breast 63.1% | MDA-MB-435 melanoma 22.9% | SW-620 colon 49.3% | HCT-116 colon 21.8% | HCC-2998 colon 47.1% | KM12 colon 19%

O=C(/C=C/c1ccc[nH]1)c1ccc(-n2ccc(C(F)(F)F)n2)cc1
inactive: SR leukemia 28.4% | OVCAR-8 ovarian 88% | OVCAR-5 ovarian 89% | OVCAR-4 ovarian 97.7% | SK-OV-3 ovarian 114% | IGROV1 ovarian 103% | HS 578T breast 100% | NCI/ADR-RES ovarian 88.3% | T-47D breast 94.7% | MDA-MB-435 melanoma 99.5% | SW-620 colon 102% | MCF7 breast 72.2% | HCT-116 colon 87.3% | HCC-2998 colon 54.7%
active: RPMI-8226 leukemia -19.3% | OVCAR-3 ovarian 0.498% | BT-549 breast -45.3% | KM12 colon 1.59%

O=S(=O)(NCCNc1nccc(-c2c(-c3ccc(F)c(O)c3)nc3sccn23)n1)c1ccccc1
inactive: SR leukemia 35.8% | RPMI-8226 leukemia 41% | OVCAR-8 ovarian 67.6% | OVCAR-5 ovarian 115% | OVCAR-4 ovarian 92.8% | SK-OV-3 ovarian 85.9% | IGROV1 ovarian 68.9% | OVCAR-3 ovarian 81.6% | HS 578T breast 82.1% | NCI/ADR-RES ovarian 106% | T-47D breast 68.8% | BT-549 breast 114% | MDA-MB-435 melanoma 34.1% | SW-620 colon 70.4% | MCF7 breast 76.1% | HCT-116 colon 34.3% | HCC-2998 colon 95% | KM12 colon 71.2%

Cc1cccc(C)c1-c1cc(Cc2ccc(Cl)cc2)c(=O)[nH]n1
inactive: RPMI-8226 leukemia 52.2% | OVCAR-8 ovarian 97.1% | OVCAR-5 ovarian 96.5% | OVCAR-4 ovarian 97.6% | SK-OV-3 ovarian 103% | IGROV1 ovarian 77.6% | OVCAR-3 ovarian 103% | HS 578T breast 94% | NCI/ADR-RES ovarian 96.1% | T-47D breast 86.4% | BT-549 breast 86.1% | MDA-MB-435 melanoma 119% | SW-620 colon 104% | MCF7 breast 97.2% | HCT-116 colon 96.9% | HCC-2998 colon 86.4% | KM12 colon 103%
active: SR leukemia 4.66%

O=C(Nc1ccc(Nc2ncccn2)cc1)NC1C=c2ccccc2=CC1 (stereo unspecified)
inactive: SR leukemia 98.1% | RPMI-8226 leukemia 100% | OVCAR-8 ovarian 98.1% | OVCAR-5 ovarian 108% | OVCAR-4 ovarian 111% | SK-OV-3 ovarian 106% | IGROV1 ovarian 106% | OVCAR-3 ovarian 107% | HS 578T breast 100% | NCI/ADR-RES ovarian 106% | T-47D breast 100% | BT-549 breast 102% | MDA-MB-435 melanoma 113% | SW-620 colon 106% | MCF7 breast 97.9% | HCT-116 colon 111% | HCC-2998 colon 106% | KM12 colon 108%

Cc1[nH]c(C(=O)Nc2ccccc2OCc2cccc(C(=O)NCCN)c2)c(Cl)c1Cl
active: SR leukemia -15.8% | SW-620 colon 3.75% | HCT-116 colon 7.52%
inactive: RPMI-8226 leukemia 30.1% | OVCAR-8 ovarian 37.9% | OVCAR-5 ovarian 104% | OVCAR-4 ovarian 98.1% | SK-OV-3 ovarian 108% | IGROV1 ovarian 71.1% | OVCAR-3 ovarian 76.4% | HS 578T breast 92.6% | NCI/ADR-RES ovarian 94.3% | T-47D breast 46.5% | BT-549 breast 97.2% | MDA-MB-435 melanoma 69.1% | MCF7 breast 14.7% | HCC-2998 colon 84.4% | KM12 colon 64.1%

COc1ccc2c(c1)OC13Oc4cc(OC)ccc4C=C1CCCC3=C2
inactive: OVCAR-8 ovarian 47.7% | OVCAR-5 ovarian 47.2% | OVCAR-4 ovarian 55.2% | SK-OV-3 ovarian 60.1% | IGROV1 ovarian 41.4% | HS 578T breast 45% | NCI/ADR-RES ovarian 21.6% | T-47D breast 44.7% | BT-549 breast 35% | SW-620 colon 16.6% | HCT-116 colon 20% | HCC-2998 colon 57.9%
active: SR leukemia 4.94% | RPMI-8226 leukemia -20.6% | OVCAR-3 ovarian 5.62% | MDA-MB-435 melanoma -10.4% | MCF7 breast 8.63% | KM12 colon -5.69%

COc1ccc(C(O)c2cc3c(N)c(C(=O)Nc4ccc(Cl)cc4)sc3nc2C)cc1 (stereo unspecified)
inactive: OVCAR-8 ovarian 30.6% | OVCAR-5 ovarian 46.8% | OVCAR-4 ovarian 38.4% | SK-OV-3 ovarian 32.1% | IGROV1 ovarian 33% | NCI/ADR-RES ovarian 16% | T-47D breast 37.4% | BT-549 breast 66.4% | SW-620 colon 27.1% | MCF7 breast 16.6% | HCT-116 colon 21.7% | HCC-2998 colon 23%
active: SR leukemia -9.53% | RPMI-8226 leukemia 5.22% | OVCAR-3 ovarian -35.7% | HS 578T breast 7.82% | MDA-MB-435 melanoma -52.5% | KM12 colon 9.89%

O=S(=O)(NCCNc1nccc(-c2c(-c3ccc(F)c(O)c3)nc3occn23)n1)c1ccccc1
inactive: SR leukemia 20.2% | RPMI-8226 leukemia 33.7% | OVCAR-8 ovarian 53.7% | OVCAR-5 ovarian 101% | OVCAR-4 ovarian 85.8% | SK-OV-3 ovarian 68.6% | IGROV1 ovarian 43.9% | OVCAR-3 ovarian 77.1% | HS 578T breast 54.4% | NCI/ADR-RES ovarian 109% | T-47D breast 71.9% | BT-549 breast 80.8% | MDA-MB-435 melanoma 28.1% | SW-620 colon 63.5% | MCF7 breast 36.5% | HCT-116 colon 22.6% | HCC-2998 colon 62.1% | KM12 colon 52.6%

O=C(NCCN1CCOCC1)OCc1nc2nc(Cl)nc(N3CCOCC3)c2[nH]1
active: SR leukemia -0.969% | RPMI-8226 leukemia 8.39% | OVCAR-8 ovarian 7.4% | OVCAR-3 ovarian -2.86% | NCI/ADR-RES ovarian 6.61% | MDA-MB-435 melanoma -28.9% | HCT-116 colon 8.45% | KM12 colon 3.29%
inactive: OVCAR-5 ovarian 93.3% | OVCAR-4 ovarian 45.7% | SK-OV-3 ovarian 30.7% | IGROV1 ovarian 17.6% | HS 578T breast 14.3% | T-47D breast 63.2% | BT-549 breast 13.1% | SW-620 colon 23.9% | MCF7 breast 20.2% | HCC-2998 colon 77.8%

COc1ccc(C(=O)c2cc3c(N)c(C(=O)Nc4ccc(Br)cc4)sc3nc2C)cc1
inactive: SR leukemia 51.5% | RPMI-8226 leukemia 77% | OVCAR-8 ovarian 37.2% | OVCAR-5 ovarian 88% | SK-OV-3 ovarian 62.1% | IGROV1 ovarian 85.9% | OVCAR-3 ovarian 65.4% | HS 578T breast 32.3% | NCI/ADR-RES ovarian 70% | T-47D breast 70.6% | BT-549 breast 78.2% | MDA-MB-435 melanoma 63.6% | SW-620 colon 79.1% | MCF7 breast 71% | HCT-116 colon 58.2% | HCC-2998 colon 94.7% | KM12 colon 72%
active: OVCAR-4 ovarian 0.804%
